Test results taken from PubChem BioAssay AID2113 (National Center for Advancing Translational Sciences (NCATS), 2009).
Values joined by “and” are separate entries in the source; they are usually repeats but may differ in a detail not shown here. Equal entries are not always repeated. Inconclusive results are not listed. Active and inactive are the calls of the source. Calls come from the whole dose curve; as a rule, active = well fitted curve in either direction with a large enough effect; inconclusive = small, poorly fitted or top-dose-only effect; inactive = no such curve, though single readings can be large or run the other way.

Target: Lysosomal alpha-glucosidase (Homo sapiens) (UniProt P10253)
Assay: Confirmation of Inhibitors and Activators of Human alpha-Glucosidase From Spleen Homogenate; for activity change, both directions: 0% is about no effect
Settings: alpha-glucosidase enzyme activity; series mostly up to 60.5 µM; activity change, both directions: at the top concentration
Source text: NIH Chemical Genomics Center [NCGC]
NIH Molecular Libraries Probe Production centers Network [MLPCN]
Assay Submitter (PI): Wei Zheng
Alpha-glucosidase is responsible for hydrolysis of terminal, non-reducing 1,4-linked alpha-D-glucose residues with release of alpha-D-glucose. It is a lysosomal hydrolase that is required for the degradation of a small percentage (1-3%) of cellular glycogen in human. Deficiency of this enzyme results in glycogen-storage disease type II (GSDII), also referred to as Pompe disease, an autosomal recessive disorder. Structurally normal glycogen is accumulated in lysosomes and cytoplasm in affected patients, primarily in muscle tissues. Excessive glycogen storage within lysosomes may interrupt normal functioning of other organelles and leads to cellular injury. In turn, this leads to enlargement and dysfunction of the entire organ involved (eg, cardiomyopathy and muscle weakness).
It has reported that the improper folding and trafficking of alpha-glucosidase resultinged from the genetic mutations may account for a significant number of Pomrope patients. […] We optimized this alpha-glucosidase assay in 1536-well plate format for identifying the novel small molecule inhibitors with the structures other than the sugar analogs in order to develop the new pharmacological chaperones. In particular, this assay is directed towards discovering compounds active in a more natural setting, tissue homogenate, that may have been missed by screens of the purified enzyme under more stringent conditions. This assay attempted to confirm hits from the primary screening.
NCGC Assay Protocol Summary:
This is a fluorogenic enzyme assay with 4-methylumbelliferyl-alpha-D-glucopyranoside as the substrate and human spleen homogenate containing alpha-glucosidase as the enzyme preparation. Upon hydrolysis of this fluorogenic substrate, the resulting product, 4-methylumbelliferone (which excites at 365 nm and emits at 440 nm) can be detected by a fluorescence plate reader. Data were normalized to the controls for basal activity (without enzyme) and 100% activity (with enzyme). The AC50 values were determined from concentration-response data modeled with the standard Hill equation.
Assay buffer: 50 mM citric acid (titrated with potassium phosphate to pH 5.0), 0.01% Tween-20 (pH 5.0 is an optimal condition for this enzyme assay)
1536-well assay protocol for the alpha-glucosidase from human spleen homogenate:
(1) Add 2 ul/well spleen homogenate (1 ug)
(2) Add 23 nL compounds in DMSO solution. The final titration was 0.5 nM to 58 uM.
(3) Add 2 ul of substrate (1 mM final)
(4) Incubate at 37 C for 40 min
(5) Add 2 ul stop solution (1M NaOH and 1M Glycine mixture, pH 10)
(6) Detect the assay plate in a ViewLux plate reader (PerkinElmer) with Ex=365 nm and Em=440nm.
Keywords: Alpha-glucosidase, Pompe Disease, pharmacological chaperone, chaperone therapy, high throughput screening, alpha-glucosidase inhibitor, MLSMR, MLSCN, NIH Roadmap, qHTS and NCGC
Potency is the fitted concentration of half-maximal effect.

| Compound | activity change, both directions | Potency |
| --- | --- | --- |
| O=C(c1ccc2ccccc2c1)N1CCN(S(=O)(=O)c2ccccc2)CC1 | -1.67% (inactive) |  |
| CCc1sc(-c2cc3ccccc3oc2=O)nc1-c1cc(C)ccc1C |  | 31.6 µM (active) |
| O=C(c1cccc2ccccc12)N1CCN(S(=O)(=O)c2ccccc2)CC1 | -15.3% (inactive) |  |
| Cn1c2c(c(=O)n(C)c1=O)CN(CC1CCCO1)CN2 (stereo not given) | 6.19% [at 31.5 µM] (inactive) |  |
| Cc1cccn2c(=O)c3cc(C#N)c(=NC(=O)c4cccs4)n(CCCOC(C)C)c3nc12 | 4.63% [at 31.5 µM] (inactive) |  |
| Nc1ccccc1N=Cc1ccc(-c2cccc(Cl)c2)o1 | 17.3% (inactive) |  |
| O=S(=O)(c1ccccc1)N1CCN(c2ccccc2)CC1 | 1.33% (inactive) |  |
| CCCN1CNc2c(c(=O)[nH]c(=S)n2CCc2cccc(C)c2C)C1 |  | 12.6 µM (active) |
| CCOC(=O)C(CC)(CCC(=O)O)c1csc(Nc2ccc(C)cc2)n1 (stereo not given) | 15% [at 31.5 µM] (inactive) |  |
| COc1ccc(CCn2c(N)cc(=O)[nH]c2=O)cc1OC | -1.76% [at 31.5 µM] (inactive) |  |
| CCCN1CNc2c(c(=O)[nH]c(=S)n2CCc2ccc(OC)c(OC)c2)C1 |  | 11.2 µM (active) and 15.8 µM (active) |
| CCC(C)Nc1nc(-c2cccc(OC)c2O)nc2ccccc12 (stereo not given) | 2.75% (inactive) |  |
| O=C(c1ccccc1)N1CCN(S(=O)(=O)c2ccccc2)CC1 | 1.54% (inactive) |  |
| COC(=O)c1ccc(CSc2cc(C)c3cccc(C)c3n2)o1 | 4.59% [at 31.5 µM] (inactive) |  |
| CCCN1CNc2c(c(=O)[nH]c(=S)n2CCc2ccc(C)cc2C)C1 |  | 39.8 µM (active) |
| Cc1nnc(SCC(=O)Nc2ccc3c(c2)COC3=O)n1-c1ccccc1 | 1.17% [at 31.5 µM] (inactive) |  |
| N#Cc1c(-c2cccs2)cc(-c2cccnc2)nc1N | 27.4% [at 31.5 µM] (inactive) |  |
| CCCc1cc(-c2nc(N)ncc2-c2ccc3c(c2)OCCCO3)c(O)cc1OC | -7.94% (inactive) |  |
| Cc1ccc2nc(-c3ccccc3N)[nH]c2c1 | 24.5% (inactive) |  |
| CC(=O)Nc1ccc(S(=O)(=O)N2CCN(c3ccc(C(C)=O)cc3)CC2)cc1 | -0.437% (inactive) |  |

| Compound | activity change, both directions | Potency |
| --- | --- | --- |
| CCc1sc(-c2cc3cccc(OC)c3oc2=O)nc1-c1cc(C)ccc1C |  | 15.8 µM (active) |
| COc1ccc(CCn2c3c(c(=O)[nH]c2=O)C(NC(=O)c2cccs2)(C(F)(F)F)C(=O)N3)cc1OC (stereo not given) | 4.85% [at 31.5 µM] (inactive) |  |
| CC(=O)Nc1ccc(S(=O)(=O)/N=C2/NC(=O)/C(=C\c3ccco3)S2)cc1 | 1.22% [at 31.5 µM] (inactive) |  |
| COc1ccc(S(=O)(=O)N2CCN(C(=O)COc3ccc4c(C)cc(=O)oc4c3)CC2)cc1 | -18.9% (inactive) |  |
| Cc1noc(C)c1S(=O)(=O)N(CC(=O)N1CCc2ccccc21)c1ccc(C(C)C)cc1 | 2.08% (inactive) |  |
| COC(=O)c1ccccc1S(=O)(=O)N1CCOCC1 | -14% (inactive) |  |
| O=C1Cc2cc(S(=O)(=O)N3CCN(c4ccc(Br)cc4)CC3)ccc2N1 | -14.2% [at 132 µM] (inactive) |  |
| COc1ccc(CCn2c3c(c(=O)[nH]c2=S)CN(C)CN3)cc1OC |  | 31.6 µM (active) |
| C/C=C1\COC(C(=O)NCCN2CCOCC2)(C(F)(F)F)C=C1C=C1CCCCC1 (stereo not given) | -1.87% (inactive) |  |
| CSc1ccccc1NC(=O)CN(C)CC(=O)NCc1ccccc1 | 4.33% [at 31.5 µM] (inactive) |  |
| Cc1sc(-c2cc3ccccc3oc2=O)nc1-c1ccc(Cl)cc1 | 11% (inactive) |  |
| COc1ccc(CCn2c3c(c(=O)[nH]c2=S)CN(c2ccccc2)CN3)cc1OC |  | 8.91 µM (active) |
| COc1ccc(/C=C/c2nnc(NC(C)=O)s2)cc1 | 1.39% (inactive) |  |
| COc1ccc(CCn2c3c(c(=O)[nH]c2=S)CN(Cc2ccccc2)CN3)cc1OC |  | 11.2 µM (active) |
| COc1ccc(CCn2cc(C#N)c(=O)[nH]c2=O)cc1OC | -2.91% [at 31.5 µM] (inactive) |  |
| O=c1oc2ccccc2cc1-c1csc(Cc2nc3c(s2)CCCC3)n1 | 5.03% (inactive) |  |
| COc1ccc(CCn2c(=S)[nH]c(=O)c3c(C)cc(C)nc32)cc1OC | -3.35% (inactive) |  |
| Cn1c(N)c(S(=O)(=O)c2ccc(Br)cc2)c2nc3ccccc3nc21 | 24% [at 31.5 µM] (inactive) |  |
| CC(=O)c1ccc(N2CCN(S(=O)(=O)c3ccc4c(c3)n(C)c(=O)n4C)CC2)cc1 | 0.0126% (inactive) |  |
| CCC1OC23CCCCC2C(C#N)(C(=N)O3)C1(C#N)C#N (stereo not given) | 2.02% [at 31.5 µM] (inactive) |  |
